Experimental data taken from PubChem BioAssay (NCATS).
Inconclusive results are not listed. The source made the active and inactive calls. Calls follow the shape of the full dose curve; tested in HEK293 reporter line.

Test: qHTS for Inhibitors of the Functional Ribonucleoprotein Complex (vRNP) of Lymphocytic Choriomeningitis Arenaviruses (LCMV): Viability assay - alamar blue signal for LCMV Primary Screen (AID 1347085); also: nearly all actives have a fitted effect of over 80% in size
Settings: alamar blue viability counter-screen, LCMV vRNP screen cells; series mostly up to 57.5 µM; activity change, negative = lower viability: at the top concentration
% is scaled to controls: 0 for no effect and ±100 for the full control effect; potency is read from the fitted curve at half-maximal effect.

SMILES	activity change, negative = lower viability	Potency
Cc1c(O)ccoc1=O	11.2% (inactive)	
CCCCCCC[C@@H](C/C=C/CCC(=O)N(C)C/C(=C/Cl)C/C(=C\C(=O)N1CC(OC)=CC1=O)OC)OC	-19.6% (inactive)	
CC/C=C\CC1=C(C)CCC1=O	20.7% [at 115 µM] (inactive)	
C/C=C1\NC(=O)[C@H](C)NC(=O)[C@@H](NC(=O)[C@H](Cc2ccc(O)cc2)NC(=O)[C@@H](NC(=O)/C(C)=C/C)C(C)C)[C@@H](C)OC(=O)[C@H](CC(C)C)NC(=O)[C@@H](CCC(=O)O)NC1=O	5% (inactive)	
Cc1c(O)c(C)c2c(c1O)C(=O)C[C@@H](c1ccccc1)O2	3.41% (inactive)	
CCCC(=O)C(C)=O	16.8% [at 115 µM] (inactive)	
COc1ccc(C2OCC3(O)C(c4ccc(OC)c(OC)c4)OCC23)cc1OC (stereo not given)	1.13% (inactive)	
CN1c2c(nc(N)[nH]c2=O)NCC1CNc1ccc(C(=O)NC(CCC(=O)O)C(=O)O)cc1 (stereo not given)	0.965% (inactive)	
CCCC(=O)OCc1ccccc1	21.6% [at 115 µM] (inactive)	
C=CC1CN2CCC1CC2C(O)c1ccnc2ccc(OC)cc12 (stereo not given)	2.56% (inactive)	
CC(C)CCC[C@@H](C)[C@@H]1CC[C@H]2C3=CC=C4CC(O)CC[C@]4(C)[C@H]3CC[C@@]21C (stereo not given in full)	3.24% (inactive)	
CS[C@H]1SC[C@@H]2C(=O)N(C)[C@H](C(C)C)C(=O)OC[C@H](NC(=O)c3cnc4ccccc4n3)C(=O)N[C@H](C)C(=O)N(C)[C@@H]1C(=O)N(C)[C@H](C(C)C)C(=O)OC[C@H](NC(=O)c1cnc3ccccc3n1)C(=O)N[C@H](C)C(=O)N2C		0.0061 µM (active)
CCCCCCCCCCCC(=O)c1c(O)cccc1O	14.3% (inactive)	
Oc1cc(O)cc(-c2cc3ccc(O)cc3o2)c1	-4.9% (inactive)	
CC1CCC(C(C)[C@H]2CCC3C4CC(=O)C5C[C@@H](O)CC[C@]5(C)C4CC[C@@]32C)=NC1 (stereo not given in full)	2.63% (inactive)	
O=c1ccc2cc3ccoc3cc2o1	19.6% (inactive)	
CC[C@@H](O)C[C@H]1CCC[C@@]2(C[C@@H]3OC(=O)/C=C/[C@@](C)(O)[C@@H](O)[C@H](C)[C@@H](O)[C@H](OC4CCC(N(C)C)C(C)O4)[C@@H](O)[C@](C)(O)CCCCC/C=C/[C@@H]4CC(C)(C)O[C@@]4(O)C[C@H](O2)[C@H]3C)O1 (stereo not given in full)	-110% (inactive)	
Cn1cnc2c(ncn2[C@@H]2O[C@H](CO)[C@@H](O)[C@H]2O)c1=N	6.08% (inactive)	
CCCCCc1cccc(=O)o1	20.4% (inactive)	
CC(CCC(=O)O)C1CCC2C3CC(O)C4CC(O)CC[C@]4(C)C3CCC12C (stereo not given in full)	28.3% (inactive)	

SMILES	activity change, negative = lower viability	Potency
COc1ccc(C[C@@H](C)[C@@H](C)Cc2ccc(OC)c(OC)c2)cc1OC		12.2 µM (active)
COc1ccc2c(Oc3ccc(NC(=O)c4c(C)n(CC(C)(C)O)n(-c5ccccc5)c4=O)nc3)ccnc2c1	-8.13% (inactive)	
CCCCCCCCOC(C)=O	12.6% [at 115 µM] (inactive)	
C#CCCC/C(=C\C(=O)N(C)[C@H](C(=O)N(C)[C@H](C(=O)N(C)[C@H](C(=O)N(C)[C@H](C(N)=O)C(C)C)C(C)C)C(C)C)C(C)C)OC	12.8% (inactive)	
CC1CCC[C@H](O)CCCCCc2cc(O)cc(O)c2C(=O)O1 (stereo not given in full)	-7.81% (inactive)	
CCCCCCCCCCCCCC	23.6% [at 115 µM] (inactive)	
CC1C(c2ccccc2)OC(=O)N1C (stereo not given)	4.98% (inactive)	
O=C(/C=C/c1ccc(O)c(O)c1)c1ccc(O)cc1O	19.3% (inactive)	
COc1cc(C/C=C\c2ccccc2)c(OC)cc1O	5.56% (inactive)	
COc1ccc(CNC(=S)NCc2ccc(OC)cc2)cc1	-0.346% (inactive)	
O=C1C=C(O)c2c(O)cc(O)c(O)c2C1=O	-27.7% (inactive)	
CCCCC[C@H](O)/C=C/C=C\C/C=C\C=C\[C@@H](O)CCCC(=O)O	2.14% [at 0.757 µM] (inactive)	
O=C(OCC1OC(Oc2ccc(O)cc2)C(O)C(O)C1O)c1ccccc1 (stereo not given)	11.9% (inactive)	
CC(c1c(O)c2ccccc2[nH]c1=O)C1(C)CCC(O)C(C)(C)O1 (stereo not given)	2.22% (inactive)	
C[C@@]12C[C@@]3(O)O[C@@H](O1)[C@]1(COC(=O)c4ccccc4)[C@@H]3C[C@@]12O[C@@H]1O[C@H](CO)[C@@H](O)[C@H](O)[C@@H]1O	9.89% (inactive)	
N[C@@H](CCCCNC(=O)CCCC[C@@H]1SC[C@H]2NC(=O)N[C@H]12)C(=O)O	11.1% (inactive)	
CC12C=CC(=O)C=C1CCC1C2C(=O)CC2(C)C(=O)CCC12 (stereo not given)	6.18% (inactive)	
COc1cc2cc(Oc3ccc4ccc(=O)oc4c3)c(=O)oc2cc1O[C@@H]1O[C@H](CO)[C@@H](O)[C@H](O)[C@H]1O	1.6% (inactive)	
CC(C)(O)Cc1ccccc1	2.91% [at 115 µM] (inactive)	
Cc1c(O)c2ccccc2oc1=O	0.298% (inactive)	
